Structures are written as SMILES. Compounds without any hit were thinned out: in the full panel of roughly 79,000, 15% have a hit. A number with no mark means an inactive call. Active and inactive are the calls of the source. No stated cut-off is given here; in the data, active means growth inhibition above about 70%; inactive means the rest.

The assay can be described thus: NCI Yeast Anticancer Drug Screen. Data for the rad50 strain (AID 155).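 Further: 0% = growth of vehicle-only cultures of the same strain.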 To be noted: S. cerevisiae rad50 strain growth inhibition; at 50.0 µM; hits give high values. The method, boiled down: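 Relative growth inhibition (compound vs vehicle) was measured in yeast with a defined repair-gene alteration.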
With `NC(=O)/C=C/c1ccc([As]=O)cc1` (stereo not given), the growth inhibition was 97.8% (active).
As to `O=[N+]([O-])c1cccc(SC(Cl)(Cl)Cl)c1`, the growth inhibition was 99.5% (active).
In the case of `COc1cc(/C=C(/C)[N+](=O)[O-])ccc1O`, the growth inhibition is 99.1% (active).
`CCC[CH2][Sn]1([CH2]CCC)[O]CC(CN2CCOCC2)[O]1` (stereo not given): the growth inhibition was 87.7% (active).
As to `O=C1CN2CCCCC2CN1` (stereo not given), the growth inhibition was -13.2%.
For the molecule `CCC[CH2][Sn]([CH2]CCC)([O]C(=O)CCC(C)=O)[O]C(=O)CCC(C)=O`, the growth inhibition was 87% (active).
For `C[CH2][Sn]([F])([CH2]C)[CH2]C` the value was 86.6% (active).
For `CN(C)CCBr`, the growth inhibition is 38%.
In the case of `O=[N+]([O-])c1ccc2c3c(cccc13)CC2`, the growth inhibition was 6.7%.
For the molecule `CC1=CC2CC(C)=C(CC[C@]3(C)CC[C@H]([C@@H](C)C(=O)O)OO3)C(C)(C)C2CC1` (stereo not given in full), the growth inhibition was 91.7% (active).
Then `ClC(CN1CCCCC1)C(Cl)c1ccccc1` (stereo not given), with 46.6%.
As to `CCOC(=O)c1ccc(N=Cc2ccc(N(CCCl)CCCl)cc2C)cc1`, the growth inhibition is 49.5%.
Then `CN=C(N)N/N=C(\C)c1ccc2sc3ccc(/C(C)=N/NC(N)=NC)cc3c2c1`, with 74.7% (active); and `c1cc2n[pH]nc2cn1` (stereo not given), with 5.55%; and `O=[N+]([O-])c1ccc(Br)c([N+](=O)[O-])c1`, with 99% (active).
Then `O=C(CBr)NC1CCCCC1`, with 81% (active); and `CC(C)C12C=C3CCC4C(C)(C(=O)O)CCCC4(C)C3(CC1)OO2` (stereo not given), with 93.7% (active).
On to `IC(I)=C(I)I`, for which the growth inhibition was 88.5% (active).
In the case of `Clc1ccc2c(c1)C(c1ccccc1Cl)=NCC(SCCN1CCOCC1)=N2`, the growth inhibition was 96.8% (active).
In the case of `CCOP(=O)(OCC)/C(C#N)=C/c1ccc(Br)cc1`, the growth inhibition is 92.3% (active).
For the molecule `Cc1ccc(C(=O)C2C(c3ccccc3)N2C2CCCCC2)cc1` (stereo not given), the growth inhibition was 11.1%.
Then `CN(C)c1ncnc2c1ncn2C1OC(CO)C2NP(=O)(N(CCCl)CCCl)OC21` (stereo not given), with 87.9% (active); and `Nc1nc(N)c(-c2ccc(Cl)c(Cl)c2)c(CCc2ccc(CNC(=O)c3cccc(S(=O)(=O)F)c3)cc2)n1`, with 62.7%; and `C[CH2][Pb]([CH2]C)([CH2]C)[O]C(=O)COc1ccc(Cl)cc1Cl`, with 91.5% (active).
`O=C(OCC(CCl)OC(=O)C(Cl)(Cl)Cl)C(Cl)(Cl)Cl` (stereo not given): the growth inhibition was 52.2%.

These data come from PubChem BioAssay (NCI).
